From PubChem BioAssay (Tox21) come the findings set out here.

Unmarked numbers belong to inactive results. Results filed as inconclusive are left out. Calls of active or inactive are those of the source. Unless noted, calls follow the shape of the dose curve; as a rule, active = well fitted curve in the direction sought with a large enough effect in the repeat runs; inconclusive = weak or mixed curves; inactive = no such curve, though single readings can be large; an effect the other way counts as inactive or inconclusive.

A short description of assay [1]: qHTS assay to test for compound auto fluorescence at 535 nm (green) in HEK293 cells (AID 720680). (In general: In qHTS, concentration-response curves come from the screen itself.)
Assay [2] in a line: qHTS assay to test for compound auto fluorescence at 460 nm (blue) in HEK293 cell free culture (AID 720681). An outline of the steps: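 Compounds were added to cell-free DMEM with 10% FBS and fluorescence read directly. The blue channel used 405 nm excitation and 460 nm emission, with triamterene as the reference fluorophore.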
The nature of assay [3]: qHTS assay to test for compound auto fluorescence at 535 nm (green) in HEK293 cell free culture (AID 720682). In outline: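 Cell-free medium (DMEM, 10% FBS) receives compound or DMSO by pintool. Plate read directly at Ex 485/Em 535 nm. Signal converted to fluorescein equivalency.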
A short description of assay [4]: qHTS assay to test for compound auto fluorescence at 590 nm (red) in HEK293 cell free culture (AID 720683). An outline of the steps:
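Cell-free wells of DMEM with 10% FBS received compound, and intrinsic fluorescence was read at excitation/emission 540/590 nm. Values expressed as equivalence to Rose Bengal sodium.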

Assay [5] in a line: qHTS assay to test for compound auto fluorescence at 590 nm (red) in HepG2 cell free culture (AID 720684). In outline: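 Rose Bengal sodium served as the reference for red signal. Test compounds were dispensed into serum-containing MEM (10% FBS) without cells, and plates were read at 540/590 nm.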
Assay [6] is described as follows: qHTS assay to test for compound auto fluorescence at 460 nm (blue) in HepG2 cell free culture (AID 720685). An outline of the steps:
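Cell-free plates of MEM plus 10% FBS received 23 nL compound or DMSO vehicle; blue-channel (405/460 nm) intensity scored against triamterene as reference fluorophore.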

Assay [7] in a line: qHTS assay to test for compound auto fluorescence at 535 nm (green) in HepG2 cell free culture (AID 720686).
Assay [8] in a line: qHTS assay to test for compound auto fluorescence at 460 nm (blue) in HepG2 cells (AID 720687). In outline: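 HepG2 cells in MEM with 10% FBS, attached overnight at 37 C, were exposed to compound or DMSO for 1 hr at 37 C, 5% CO2. Blue fluorescence was read at 405/460 nm, with triamterene as reference fluorophore.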
Assay [9] in a line: qHTS assay for identifying genotoxic compounds that show differential cytotoxicity against isogenic chicken DT40 cell lines with known DNA damage response pathways - wild type cell line (AID 743012). Also: nearly all actives have a fitted effect of over 60% in size. An outline of the steps: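 Viability of DNA repair-proficient chicken DT40 cells was assessed by CellTiter-Glo luminescence following 40 h compound exposure at 37 C/5% CO2.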
A short description of assay [10]: qHTS assay for identifying genotoxic compounds that show differential cytotoxicity against isogenic chicken DT40 cell lines with known DNA damage response pathways - Rev3 mutant cell line (AID 743014). Also: nearly all actives have a fitted effect of over 55% in size. Also: potency is read from the fitted curve at half-maximal effect.
Assay [11] can be described thus: qHTS assay for identifying genotoxic compounds that show differential cytotoxicity against isogenic chicken DT40 cell lines with known DNA damage response pathways - Rad54/Ku70 mutant cell line (AID 743015). Also: nearly all actives have a fitted effect of over 60% in size.
Assay [12] can be described thus: qHTS assay to identify small molecule antagonists of the androgen receptor (AR) signaling pathway - cell viability counter screen (AID 743033; also: nearly all actives have a fitted effect of over 45% in size).
Assay [13] can be described thus: qHTS assay to identify small molecule antagonists of the androgen receptor (AR) signaling pathway using the MDA cell line - cell viability counter screen (AID 743041; also: nearly all actives have a fitted effect of over 45% in size). An outline of the steps: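 Cytotoxicity counter screen: MDA-kb2 AR-luc cells, compound + R1881, 16 h, 37C, 0% CO2; CellTiter-Fluor added at 15.5 h, fluorescence read after 30 min.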
Assay [14] can be described thus: qHTS assay to identify small molecule antagonists of the glucocorticoid receptor (GR) signaling pathway - cell viability counter screen (AID 720693). Also: nearly all actives have a fitted effect of over 55% in size.
The target of assay [15] is Androgen receptor (Homo sapiens) (UniProt P10275). The assay can be described thus: qHTS assay to identify small molecule agonists of the androgen receptor (AR) signaling pathway (AID 743036; active = well fitted activation curve with a large enough effect in the signal ratio in the repeat runs, with a control signal flat, not every such curve was filed as active; the % refers to the signal ratio). In outline:
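AR-bla HEK293 cells, 2,000/well; 4 h preincubation 37C/5% CO2; compound (DMSO) 16 h at 37C; LiveBLAzer B/G FRET substrate 2 h RT; fluorescence intensity read-out.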

The target is the same in assay [16]. The experiment in a line: qHTS assay to identify small molecule agonists of the androgen receptor (AR) signaling pathway using the MDA cell line (AID 743040; also: nearly all actives have a fitted effect of over 20% in size). In outline:
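Luciferase read-out, ONE-Glo, 30 min RT. Cells: MDA-kb2 AR-luc, MMTV promoter with AR and GR response elements. Compound exposure 16 h, 37C, 0% CO2, after 5 h pre-incubation. qHTS agonist mode.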

For assay [17] the target is unchanged. The assay can be described thus: qHTS assay to identify small molecule antagonists of the androgen receptor (AR) signaling pathway using the MDA cell line (AID 743042; also: nearly all actives have a fitted effect of over 55% in size). An outline of the steps:
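MDA-kb2 breast carcinoma cells carrying MMTV-luciferase (AR/GR responsive) were co-treated with compounds and the agonist R1881 for 16 h at 37C. Inhibition read as ONE-Glo luminescence; CellTiter-Fluor fluorescence measured in parallel for cytotoxicity.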

For assay [18] the target is unchanged. The experiment in a line: qHTS assay to identify small molecule antagonists of the androgen receptor (AR) signaling pathway (AID 743035; active = well fitted inhibition curve with a large enough effect in the signal ratio in the repeat runs, not every such curve was filed as active; the % refers to the signal ratio). An outline of the steps:
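Reporter HEK293 cells were exposed to compounds and R1881 overnight (16 h, 37C); beta-lactamase activity was then quantified by FRET fluorescence.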
% is scaled to controls: 0 for no effect and ±100 for the full control effect.

Androgen receptor (Homo sapiens), sequence (P10275 whole entry, looked up): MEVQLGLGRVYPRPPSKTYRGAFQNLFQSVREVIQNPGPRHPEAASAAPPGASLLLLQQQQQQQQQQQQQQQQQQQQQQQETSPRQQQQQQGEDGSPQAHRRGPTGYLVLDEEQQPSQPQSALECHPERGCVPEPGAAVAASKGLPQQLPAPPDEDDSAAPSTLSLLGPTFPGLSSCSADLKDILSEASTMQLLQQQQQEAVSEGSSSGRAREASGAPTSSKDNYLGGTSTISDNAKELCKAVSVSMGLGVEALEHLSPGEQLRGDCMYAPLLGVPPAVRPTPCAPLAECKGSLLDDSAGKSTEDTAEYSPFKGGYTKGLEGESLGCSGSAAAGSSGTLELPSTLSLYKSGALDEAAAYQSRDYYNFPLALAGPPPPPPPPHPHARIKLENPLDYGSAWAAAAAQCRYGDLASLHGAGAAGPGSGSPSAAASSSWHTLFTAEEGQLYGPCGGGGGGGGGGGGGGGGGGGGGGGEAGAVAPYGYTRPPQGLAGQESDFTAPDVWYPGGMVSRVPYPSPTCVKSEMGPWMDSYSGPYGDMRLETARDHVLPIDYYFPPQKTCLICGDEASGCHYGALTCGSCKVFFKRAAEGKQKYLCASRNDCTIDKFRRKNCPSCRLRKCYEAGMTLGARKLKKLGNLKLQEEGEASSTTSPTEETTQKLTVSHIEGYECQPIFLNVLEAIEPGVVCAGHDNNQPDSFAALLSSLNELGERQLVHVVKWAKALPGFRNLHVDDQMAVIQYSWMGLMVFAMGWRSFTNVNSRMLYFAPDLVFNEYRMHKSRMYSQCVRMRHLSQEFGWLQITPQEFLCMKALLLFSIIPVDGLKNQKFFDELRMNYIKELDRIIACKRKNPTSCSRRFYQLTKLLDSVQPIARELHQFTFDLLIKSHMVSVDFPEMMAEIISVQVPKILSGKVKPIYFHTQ

For `C=C(C)C(=O)OCC(C)(C)COC(=O)C(=C)C`, the result in [1], in assay [2], in [3], in assay [4], in assay [5] and in [6] was inactive. For the same compound, the result in assay [7] and in assay [8] was inactive. Besides, the Potency result in assay [9], in assay [10], in assay [11], in [12] and in [13] was “inactive” throughout.

Take `CN=C(NC#N)Nc1ccc(C2=NNC(=O)CC2C)cc1` (stereo unspecified): the compound was called inactive in assay [1], in assay [2], in assay [3], in assay [4], in [5] and in assay [6]. Also, the outcome in [7], in [8] and in [14] was inactive. Besides, the Potency result in assay [9], in assay [10], in assay [11], in assay [12] and in assay [13] was “inactive” each time.

As for `O=C(NCCc1c[nH]c2ccccc12)c1cccnc1`, the result in assay [1], in assay [2], in assay [3], in assay [4], in assay [5] and in assay [6] was inactive. For the same compound, the outcome in [7], in [8], in assay [14], in assay [15] and in [16] was inactive. The Potency result in [9], in assay [10], in assay [12], in assay [13] and in [17] was “inactive” throughout.

In the case of `CCOC(=O)c1ccc(OC(=O)CCCCCN=C(N)N)cc1`, the fluorescence, % of fluorescein in assay [1] is -0.102% [at 18.6 µM]. In addition, the fluorescence, % of fluorescent control is -0.0274% [at 18.6 µM] in [2], 0.226% [at 18.6 µM] in [4], 0.0222% [at 18.6 µM] in assay [6] and 0.0159% [at 18.6 µM] in assay [8]. Further, the activity change in assay [3] was -0.162% [at 18.6 µM]. In addition, the fluorescence, % of Rose Bengal in assay [5] was -0.0877% [at 18.6 µM]. The fluorescence, % of fluorescein control in assay [7] is -0.0655% [at 18.6 µM]. Also, the call in assay [14] was inactive. The Potency entry in assay [11] and in assay [13] was “inactive” each time.

As for `O=C(NCCN1CCOCC1)c1ccc(Cl)cc1`, the outcome in assay [1], in assay [2], in assay [3], in assay [4], in [5] and in [6] was inactive. Also, the compound was classed as inactive in [7], in assay [8] and in [14]. For the same compound, the Potency entry in assay [9], in assay [10], in [11], in [12] and in assay [13] was “inactive” throughout.

For the compound `CC(COC(C)(C)C)OCCCO` (stereo unspecified), the compound was classed as inactive in assay [1], in [2], in [3], in assay [4], in assay [5] and in assay [6]. The call in assay [7], in [8] and in [14] was inactive. Further, the Potency entry in assay [9], in assay [11], in assay [12] and in assay [13] was “inactive” throughout.

Regarding `Nc1ccc(S(=O)(=O)Nc2ccc(Cl)nn2)cc1`, the outcome in assay [1], in assay [2], in assay [3], in assay [4], in assay [5] and in [6] was inactive. Besides, the compound was classed as inactive in [7], in assay [8], in assay [14], in assay [15] and in assay [16]. Besides, the Potency result in assay [9], in assay [10], in [11], in [12], in [18] and in assay [13] was “inactive” each time. The Potency entry in assay [17] was “inactive”.

Consider `CCOC(=O)/C=C/c1ccccc1`, for which the result in assay [1], in [2], in assay [3], in [4], in [5] and in [6] was inactive. Further, the call in [7], in assay [8] and in assay [14] was inactive. In addition, the Potency result in assay [9], in assay [10], in assay [12] and in assay [13] was “inactive” throughout.

On to `C=C(C)C(=O)OCc1ccccc1`, for which the call in assay [1], in assay [2], in assay [3], in [4], in assay [5] and in assay [6] was inactive. Moreover, the result in assay [7], in assay [8] and in assay [14] was inactive. Besides, the Potency entry in [9], in assay [10], in [11] and in assay [12] was “inactive” each time.

On to `C#CC(C)N(C)C(=O)Nc1ccc(Cl)cc1` (stereo unspecified), for which the result in assay [1], in assay [2], in [3], in assay [4], in [5] and in [6] was inactive. Besides, the call in [7], in assay [8], in assay [14], in assay [15] and in assay [16] was inactive. Also, the Potency result in assay [12], in assay [13] and in assay [17] was “inactive” each time.

Turning to `Nc1nnc(-c2cccc(Cl)c2Cl)c(N)n1`, the call in assay [1], in assay [2], in [3], in assay [4], in [5] and in [6] was inactive. Also, the result in [7] and in assay [8] was inactive. The Potency result in [9], in assay [10], in assay [12] and in assay [13] was “inactive” each time.

For the compound `O=C(c1ccc(O)cc1)c1ccc(O)c(O)c1O`, the compound was called inactive in [1], in assay [2], in [3], in [4], in [5] and in [6]. Also, the compound was classed as inactive in assay [7], in assay [8] and in [14]. Further, the Potency entry in [12] is “inactive”.

Turning to `CCCCCOC(=O)CCC`, the result in assay [1], in assay [2], in assay [3], in assay [4], in [5] and in assay [6] was inactive. Also, the compound was called inactive in assay [7], in assay [8] and in [14]. Further, the Potency entry in assay [9], in assay [10], in [11], in [12] and in assay [13] was “inactive” each time.

With `CC(C)CC(C)CC(C)CC(C)COC(=O)c1ccccc1C(=O)OCC(C)CC(C)CC(C)CC(C)C` (stereo unspecified), the result in assay [1], in assay [2], in assay [3], in assay [4], in assay [5] and in assay [6] was inactive. For the same compound, the compound was called inactive in [7], in [8] and in [14]. In addition, the Potency result in [9] and in assay [12] was “inactive” each time. The Potency in assay [10] was 25.3 µM (active).

Take `O=C(NCC(O)CO)c1c(I)c(C(=O)NCC(O)CO)c(I)c(N(CCO)C(=O)CO)c1I` (stereo unspecified): in assay [1], the fluorescence, % of fluorescein was -0.0067% [at 18.6 µM]. Moreover, the fluorescence, % of fluorescent control was -0.0567% [at 18.6 µM] in assay [2], 0.453% [at 18.6 µM] in assay [4], -0.1% [at 18.6 µM] in assay [6] and -0.0045% [at 18.6 µM] in assay [8]. Moreover, the activity change in assay [3] was -0.0517% [at 18.6 µM]. Further, the fluorescence, % of Rose Bengal in assay [5] was 0.343% [at 18.6 µM]. Besides, in assay [7], the fluorescence, % of fluorescein control was -0.0658% [at 18.6 µM]. Also, the compound was classed as inactive in [14]. In addition, the Potency result in [9], in assay [10], in assay [11], in assay [12] and in assay [13] was “inactive” throughout.
